PubChem BioAssay (NCATS)
Results filed as inconclusive are left out. The source made the active and inactive calls. Calls follow the shape of the dose curve; as a rule, active = well fitted curve in the direction sought with a large enough effect; inconclusive = small, poorly fitted or top-dose-only effect, or another doubt; inactive = no such curve, though single readings can be large or run the other way.

assay: Cytometric Cell-Based qHTS for Inhibitors of the mTORC1 Signaling Pathway in MEF (Tsc2-/-, p53-/-) Cells (AID 2660); details: mTORC1 pathway cytometry; series mostly up to 38.3 µM; activity change, negative = inhibition: at the top concentration;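 also: Tsc2 and p53 null MEFs carrying empty vector with compound for 24 h; percent of cells above a phospho-rpS6 to PI ratio cutoff in each well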
Source text: NIH Molecular Libraries Probe Production Centers Network [MLPCN]
NIH Chemical Genomics Center [NCGC]
Assay Submitter (PI): Blenis, John; Hoffman, Greg; Harvard University
NCGC Assay Overview: The mammalian target of rapamycin (mTOR) is an intracellular serine/threonine kinase Aberrant regulation of mTOR signaling plays a causative role in a number of human diseases, including cancer, benign tumors such as lymphangioleiomyomatosis (LAM) and Tuberous Sclerosis Complex (TSC), and metabolic diseases such as diabetes and obesity. This project aims to identify inhibitors of ribosomal protein S6 (rpS6) phosphorylation. The phosphorylation of rpS6 is a key event downstream of mTOR activation. The assay uses a phospho-specific antibody of phospho-rpS6 to detect inhibitors of mTOR activation. Mutations in the Tsc1 and Tsc2 genes are the underlying genetic lesions responsible for TSC, causing constitutive activation of the mTORC1 pathway and leading to profound effects on cell metabolism. Aberrant metabolism in cancer has recently received significant attention as a target to develop therapeutic agents in the treatment of cancer.1 As Tsc2-/- cells have lost the ability to respond to energy and growth factor deprivation, these cells are unable to properly down regulate cellular biosynthetic processes in response to metabolic stress, and are thus extremely sensitive to glucose deprivation-induced death.2 A central goal of this project is to explore the unique cell survival and metabolic properties of cells with Tsc1 or Tsc2 by screening for compounds that selectively target the Tsc2-/- MEFs by screening both Tsc2-/- and WT MEF cell lines. We hope to better understand these aspects of TSC physiology in order to exploit them for therapeutic benefit.
NCGC Acumen Assay Protocol Summary:
For quantitative high throughput analysis of mTORC1 signaling, we developed a cell-based assay for immuno-fluorescence based detection of rpS6 phosphorylation on the Acumen Explorer that will be used a platform for the primary small molecule screen. Mouse embryonic fibroblasts (MEFs) are cultured in 1536-well plates using DMEM + 10% FBS. Twenty-four hrs after plating, test compounds (solubilized in DMSO) are delivered and incubated with the cells for 24 hrs at 37 degree Celsius. Following the incubation, media with compound is aspirated and the cells are fixed in 4% paraformaldehyde (PFA) containing PBS + 0.2% TX-100. Next, PFA is aspirated, cells are washed two times with PBS plus 0.2% TX-100 and the cells are blocked for 1 hr at room temperature (blocking buffer: LiCOR Blocking Buffer plus 0.2% TX-100). This is followed by aspiration and staining with Alexa-488 conjugated-phospho-rpS6 Ser235/236 antibody for 2 hours at room temperature (Cell Signaling Technology # 4803, 1:50 dilution in blocking buffer). Cells are washed two times with PBS plus 0.2% TX-100, and stained with 10 uM propidium iodide (PI) for 20-25 minutes for cell number measurement (1:500 dilution of Hoescht staining is also added for IN Cell imaging). The plates are scanned on the Acumen Explorer laser scanning instrument (TTP Labtech) using the 488nm laser for simultaneous excitation of the Alexa-488 and PI. The fluorescence emission from the Alexa-488 conjugated rpS6 phospho-235/236 antibody staining is selected using a […] band pass filter. Fluorescence emission from the PI stain is selected using a 575-640 nm band pass filter. The normalized phospho-S6 staining is calculated as the ratio of the integrated Alexa 488 intensity divided by the integrated PI intensity for the single concentration rapamycin control (7.5 nM) and DMSO columns. […] Inhibition of the pathway is defined based on the normalized phospho-S6 intensity in rapamycin treated cells. […]

Structure (SMILES)	activity change, negative = inhibition	outcome
CC(NC(C)(C)C)C(=O)c1cccc(Cl)c1 (stereo not given)	3.76% (inactive)	
CN1C(=O)CCS(=O)(=O)C1c1ccc(Cl)cc1 (stereo not given)	14.4% (inactive)	
CCCCC/C=C\C/C=C\C/C=C\C/C=C\CCCC(=O)NCC(=O)O	-0.888% (inactive)	
COc1ccc2c(c1OC)C(=O)O[C@H]2[C@@H]1c2cc3c(cc2CCN1C)OCO3	4.05% (inactive)	
CC(C)c1cccc(C(C)C)c1O	5.41% (inactive)	
O=C(CCCN1CCC2(CC1)C(=O)NCN2c1ccccc1)c1ccc(F)cc1	7.16% (inactive)	
O=P1(N(CCCl)CCCl)NCCCO1 (stereo not given)	-5.68% (inactive)	
CC(C)N(CCC(C(N)=O)(c1ccccc1)c1ccccn1)C(C)C (stereo not given)		inactive
C=C(C)[C@H]1CN[C@H](C(=O)O)[C@H]1CC(=O)O	-1.62% (inactive)	
CC(C)(C)NCC(O)c1ccccc1Cl (stereo not given)	-0.507% (inactive)	
O=c1[nH]oc2c1CCNC2	6.36% (inactive)	
CCC1(c2ccc(N)cc2)CCC(=O)NC1=O (stereo not given)	-1.29% (inactive)	
NCCc1ccc(O)cc1	-1.66% (inactive)	
Cc1ncsc1CCCl	8.4% (inactive)	
O=C(O)CCCc1ccc(N(CCCl)CCCl)cc1	1.84% (inactive)	
